This note sets out measurements from PubChem BioAssay AID1851 (National Center for Advancing Translational Sciences (NCATS), 2009).

Screen size: about 16,000 compounds; about 5,800 (36%) were called active. Inconclusive results (about 23%) are left out. The list shows a part of the results. A number with no mark means an inactive call. Calls follow the shape of the dose curve; as a rule, active = well fitted curve in the direction sought with a large enough effect; inconclusive = small, poorly fitted or top-dose-only effect, or effect the other way; inactive = no such curve, though single readings can be large or run the other way.
% is scaled to controls: 0 for no effect and ±100 for the full control effect.

Cytochrome P450 2C19 (Homo sapiens), sequence (P33261 whole entry, looked up): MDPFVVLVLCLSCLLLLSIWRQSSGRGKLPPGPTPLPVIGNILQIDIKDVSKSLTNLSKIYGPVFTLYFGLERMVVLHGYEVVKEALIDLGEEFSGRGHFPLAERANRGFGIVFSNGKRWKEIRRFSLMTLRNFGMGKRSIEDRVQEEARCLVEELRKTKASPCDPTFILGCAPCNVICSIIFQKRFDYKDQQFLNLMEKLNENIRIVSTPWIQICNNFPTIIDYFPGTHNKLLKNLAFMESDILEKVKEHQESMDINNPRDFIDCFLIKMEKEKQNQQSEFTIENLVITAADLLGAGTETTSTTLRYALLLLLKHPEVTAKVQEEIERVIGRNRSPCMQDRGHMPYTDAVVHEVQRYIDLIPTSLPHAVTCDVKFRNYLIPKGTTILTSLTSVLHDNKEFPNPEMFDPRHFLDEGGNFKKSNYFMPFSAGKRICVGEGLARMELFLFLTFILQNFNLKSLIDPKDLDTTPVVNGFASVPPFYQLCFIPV

This test has as its target Cytochrome P450 2C19 (Homo sapiens) (UniProt P33261). Briefly: Cytochrome panel assay with activity outcomes. Particulars: recombinant CYP, pro-luciferin dealkylation, luminescence, p450-cyp2c19; series mostly up to 57.1 µM; activity, negative = inhibition: at the top concentration.
Turning to `COc1cccc(C2=NOC(C(=O)NCCN3CCOCC3)C2)c1` (stereo not given), the “activity, negative = inhibition” value is -20.2%.
On the same count and under the same terms, the value for `CCN(CC)CCC[C@H](C)Nc1c2ccc(Cl)cc2nc2ccc(OC)cc12` was 18.9%.
In the case of `CO/N=C(/CNC(=O)c1ccc(Cl)cc1Cl)c1ccc(Cl)cc1`, the AC50 is 0.398 µM (active).
Same read-out and setting: to `O=C(Nc1ccccc1)N(Cc1ccccc1)CC(O)C(F)(F)F` (stereo not given) belongs 5.01 µM (active).
As for `COc1ccccc1CCn1c(=O)c(-c2cn(C)c3ccccc23)nc2cncnc21`, the AC50 is 0.316 µM (active).
For the compound `Cc1ccc(OCC(=O)Nc2ccccc2N2CCOCC2)c(C)c1`, the AC50 is 3.98 µM (active).
With `O=C(O)CNCCc1ccccc1`, the activity, negative = inhibition is 4.74% [at 11.4 µM].
Same read-out and setting: the value for `CCOC(=O)Cc1cc(=O)n2[nH]c(C)c(C#N)c2n1` was 31.1%; that for `O=c1cc(CF)[nH]c(=S)[nH]1` was 16.1% [at 11.4 µM].
`CN1CCN(NC(=O)c2ccccc2F)CC1`: the “activity, negative = inhibition” value is 2.59%.
For `O=C(O)c1cccnc1`, the activity, negative = inhibition was 6.1% [at 25.6 µM].
Same read-out and setting: to `CCn1cc(C(=O)O)c(=O)c2cc(F)c(N3CCNCC3)nc21` belongs -12% [at 25.6 µM].
As to `CCCC1c2c(ccc3ccccc23)Oc2ccc3ccccc3c21`, the AC50 is 0.631 µM (active).
On the same count and under the same terms, to `Cc1ccc(CNCC(O)(c2ccc(F)cc2)c2ccc(F)cc2)cc1` belongs 11.2 µM (active).
On the same count and under the same terms, to `O=C(CSc1nc2ccccc2o1)Nc1ccccc1N1CCCCCC1` belongs 15.8 µM (active).
Same read-out and setting: the value for `Cc1ccc(OCc2ccc(C(=O)Nc3nccs3)o2)cc1C` was 2.51 µM (active).
Turning to `COc1cc(/C=C(/NC(=O)c2ccccc2)C(=O)Nc2ccccc2)c([N+](=O)[O-])cc1OC`, the AC50 (commonly the midpoint of the concentration-response curve, whichever way the signal moves) was 15.8 µM (active).
Take `CCCc1nnc(SCC(=O)N2C(C)CCCC2C)n1CCCOC` (stereo not given): the concentration at half-maximal activity (AC50) is 28.2 µM (active).
For the compound `C=Cc1c(C)c2cc3nc(cc4[nH]c(cc5nc(cc1[nH]2)C(C)=C5CCC(=O)O)c(CCC(=O)OC)c4C)[C@@]1(C)C3=CC=C(C(=O)OC)[C@H]1C(=O)OC` (tested in a mixture with another compound), the AC50 is 1.26 µM (active).
On the same count and under the same terms, to `CNc1nc(NCCOC23CC4CC(CC(C4)C2)C3)nc(OCC(F)(F)F)n1` belongs 1.41 µM (active).
Regarding `CN1CCN(c2ncc3nc(-c4ccc(Cl)cc4)c(=O)n(Cc4cccs4)c3n2)CC1`, the “activity, negative = inhibition” value is -10.7%.
For `Cc1ccccc1-c1ccc2ncnc(N3CCN(C)CC3)c2c1`, the “activity, negative = inhibition” value is -43.3%.
Still for that read-out and setting: to `CC(C)(C)CNCCO` belongs 7.05% [at 11.4 µM].
`Cn1cc([N+](=O)[O-])c(C(=O)Nc2cc(Oc3cccnc3)cc([N+](=O)[O-])c2)n1`: the AC50 is 7.94 µM (active).
As to `O=C(O)C[C@H](NC(=O)CP(=O)(O)O)C(=O)O.[NH-][C@@H]1CCCC[C@@H]1[NH-].[Pt]`, the activity, negative = inhibition is -14.4% [at 11.4 µM].
On to `Cc1ccc(CN(C(=O)c2cc3ccccc3oc2=O)C2CCS(=O)(=O)C2)cc1` (stereo not given), for which the concentration at half-maximal activity (AC50) was 14.1 µM (active).
On to `C=CCNC(=O)c1onc(CSc2ccc(F)cc2)c1C(=O)O`, for which the AC50 is 5.62 µM (active).
Still for that read-out and setting: the value for `Cc1ccc2ccccc2c1CSc1nc(N)nc2c1ncn2CC(C)C` was 3.98 µM (active).
As to `COc1cc([C@H](O)CO)ccc1O`, the “activity, negative = inhibition” value was 9.63%.
Same read-out and setting: the value for `NC(=O)C1=CN([C@@H]2O[C@@H](COP(=O)(O)OP(=O)(O)OC[C@@H]3O[C@H](n4cnc5c(N)ncnc54)[C@@H](OP(=O)(O)O)[C@@H]3O)[C@H](O)[C@@H]2O)C=CC1` was 3.48%; that for `CC1=CC=CN2CC(O)CN=C12` (stereo not given) was 28.9%.
On to `CCCCNS(=O)(=O)c1ccc(OC)c(Cl)c1Cl`, for which the AC50 was 0.794 µM (active).
In the case of `O=c1[nH]ncn2cccc12`, the “activity, negative = inhibition” value was 5.26%.
On to `CC(=O)Nc1ccc(NC(=O)CSc2nnc(-c3ccccc3)n2Cc2ccc3c(c2)OCO3)cc1`, for which the AC50 is 3.55 µM (active).
Same read-out and setting: to `Cc1ccccc1OCCCn1c(=O)sc2ccccc21` belongs 1 µM (active); to `CCOCC(=O)Nc1cc(C(=O)Nc2ccccc2)ccc1Cl`, 10 µM (active).
With `NNC(=O)[C@@H](O)[C@H](O)[C@H](O)CO`, the activity, negative = inhibition was 16% [at 11.4 µM].
The same measure, in the same setting: to `CCc1cc2c(nc1CC)CCN(CC/C(C)=N/O[C@@H](C)c1cc(-c3c(C)cc(C)cc3C)no1)C2` belongs -42.9% [at 11.4 µM]; to `Cc1cc(C2(c3cc(C)c(O)c(C(=O)O)c3)OS(=O)(=O)c3ccccc32)cc(C(=O)O)c1O`, 12.7% [at 11.4 µM].
`COc1ccc(Nc2cc(C(=O)NCCCN3CCN(C)CC3)c3ccccc3n2)cc1`: the “activity, negative = inhibition” value was 11.9%.
For the compound `O=[N+]([O-])c1ccc(N2CCCCC2)c(Cl)c1N1CCCCC1`, the concentration at half-maximal activity (AC50) is 1.41 µM (active).
For the compound `CC(C)[C@H](CO)Nc1nc(Nc2ccc(C(=O)O)c(Cl)c2)c2ncn(C(C)C)c2n1`, the “activity, negative = inhibition” value is -34.9%.
For the compound `O=C(CCc1nc(-c2ccccc2)c(-c2ccccc2)o1)OCc1ccc(Cl)cc1`, the AC50 is 6.31 µM (active).
On the same count and under the same terms, the value for `NC(=O)/C(=N\OC(=O)c1ccco1)c1nc(-c2ccc(Br)cc2)cs1` was 20 µM (active); that for `CC(C)n1cc(/C=C2/SC(=O)N(CC(=O)Nc3ccc4c(c3)OCO4)C2=O)c2ccccc21` was 5.01 µM (active).
Consider `CCOc1c2ccc(C(=O)NCc3ccco3)cc2nn1CC`, for which the “activity, negative = inhibition” value is -25.6%.
As to `Brc1ccc(-c2nnc(-c3ccccc3)c(N3CCSCC3)n2)cc1`, the AC50 was 14.1 µM (active).
The same measure, in the same setting: to `CN(C(=O)CC(NC(=O)c1ccccc1)(c1ccccc1)c1ccccc1)c1ccccc1` belongs 11.2 µM (active); to `Cc1cc(-c2cc(C)c(O)c(C(C)(C)C)c2)cc(C(C)(C)C)c1O`, 1 µM (active); to `c1ccc(-c2nc(CSc3n[nH]c(-c4cccs4)n3)cs2)cc1`, 1.12 µM (active).
For the compound `CO[C@@H]1COC(=O)[C@H]2CCCN2C(=O)[C@@H](C)COC(=O)[C@H](COCc2ccccc2)NC(=O)C/C=C\[C@H]1C`, the “activity, negative = inhibition” value was 12.9% [at 11.4 µM].
The same measure, in the same setting: to `O=C1Nc2ccccc2C1=Nc1ccc(S(=O)(=O)Nc2nccs2)cc1` belongs 21.4% [at 11.4 µM].
In the case of `N#CC(C#N)=C(N)/C(C#N)=C/c1ccc(O)cc1`, the “activity, negative = inhibition” value was 0.416%.
As to `CCOC(=O)c1cnn(CCOC(=O)C(C)(C)C)c1NC(=O)C(C)(C)C`, the AC50 is 14.1 µM (active).
As to `Cc1cc(=O)[nH]c2c1c(C)nn2C1CCOC(C)(C)C1` (stereo not given), the “activity, negative = inhibition” value was -18.9%.
On the same count and under the same terms, to `COCCSc1nnc(NC(=O)C(C)(C)C)s1` belongs -29.9%.
As to `COc1ccc(OC)c(C2C(C(=O)Nc3nc4ccccc4s3)=C(C)NC3=C2C(=O)CCC3)c1` (stereo not given), the concentration at half-maximal activity (AC50) is 0.891 µM (active).
On the same count and under the same terms, to `O=C(/C=C/c1ccc2c(c1)OCO2)NCCSCc1cccc(Cl)c1` belongs 3.16 µM (active); to `Cc1ccc(C(=O)N/C(=C/C=C/c2ccccc2)C(=O)NCc2ccco2)cc1`, 2.24 µM (active).
`O=C(NCCCn1ccnc1)c1ccc(Br)c(S(=O)(=O)N2CCOCC2)c1`: the AC50 was 17.8 µM (active).
Regarding `COc1ccc(-n2c(=O)cnc3cnc(N4CCNCC4)nc32)cc1`, the “activity, negative = inhibition” value was -4.4%.
As to `NCC(=O)Nc1ccccc1`, the activity, negative = inhibition was -29.3% [at 11.4 µM].
With `Cc1ccc2ncc([N+](=O)[O-])n2c1`, the “activity, negative = inhibition” value was -12.1%.
With `CCNC(=O)c1c(NC(C)=O)sc2c1CCCC2`, the “activity, negative = inhibition” value is -12.1%.
`N#Cc1cccc(NC(=O)N2CC3(CCN(C(=O)c4cc(C(F)(F)F)cc(C(F)(F)F)c4)CC3)C2)c1`: the AC50 is 0.631 µM (active).
For `Cc1ccc(NC(=O)c2c(C(F)(F)F)nn(C)c2SCc2cccc(C(F)(F)F)c2)cc1C`, the concentration at half-maximal activity (AC50) was 0.562 µM (active).
On to `COCC(=O)N1CCC2(CC1)CN(C(=O)Nc1ccccc1)C2`, for which the AC50 is 5.01 µM (active).
Consider `CCOc1ccc(NC(=O)N(C2CCCCC2)C(C)c2ccncc2)cc1` (stereo not given), for which the AC50 is 7.08 µM (active).
`Cc1ccc(S(=O)(=O)c2c(C)nn(C(C)(C)C)c2OC(=O)c2cccs2)cc1`: the AC50 is 1 µM (active).
For the compound `Cc1noc(C)c1-c1nc(NC2CCNCC2)c2ccccc2n1`, the “activity, negative = inhibition” value is -9.75%.
Take `CC[C@]1(O)C[C@H]2CN(CCc3c([nH]c4ccccc34)[C@](C(=O)OC)(c3cc4c(cc3OC)N(C=O)[C@H]3[C@@](O)(C(=O)OC)[C@H](OC(C)=O)[C@@]5(CC)C=CCN6CC[C@]43[C@H]65)C2)C1`: the “activity, negative = inhibition” value was 0.687%.
For `O=C(NNc1nc2ccccc2s1)c1ccccc1F`, the AC50 is 11.2 µM (active).
As for `CN(C)c1ncnc2ccc(-c3cccnc3)cc12`, the “activity, negative = inhibition” value was -21.3%.
Consider `O=Nc1ccc(NOC(=O)c2ccc(Br)cc2)cc1`, for which the “activity, negative = inhibition” value was -12.5%.
On to `CCOCC(=O)Nc1c(C(=O)Nc2ccccc2OC)oc2ccccc12`, for which the “activity, negative = inhibition” value was 4.01%.
Regarding `COc1ccc(CN(C(=O)Cc2cccs2)C(C(=O)NC2CCCC2)c2ccncc2)cc1` (stereo not given), the AC50 was 1.78 µM (active).
In the case of `CC(=O)Nc1ccc(OCC(O)Cn2cnc3ccccc32)cc1` (stereo not given), the AC50 was 22.4 µM (active).
As for `CC1(CCC(=O)OC2CCCCC2)OCCO1`, the “activity, negative = inhibition” value was -35.8% [at 11.4 µM].
The same measure, in the same setting: the value for `O=C(N/N=C/c1ccccn1)c1ccco1` was 3.57%.
For the compound `O=C(N/N=C/c1cccc(OC2CSC2)c1)c1ccccc1O`, the “activity, negative = inhibition” value is -12.9%.
For `OCCN(CCO)c1ncnc2nc[nH]c12`, the “activity, negative = inhibition” value is -23.9% [at 11.4 µM].
Still for that read-out and setting: to `CC(C)[C@H]1C(=O)C(C(N)=O)=C(O)[C@]2(O)C(=O)C3=C(O)c4c(O)ccc(N(C)C)c4C[C@H]3C[C@@H]12` belongs 4.29%.
With `O=C(CN1CCc2ccccc21)NC(=O)NCc1ccco1`, the AC50 is 7.94 µM (active).
For `O=C(CSCc1cccc(Br)c1)N/N=C/c1ccc2c(c1)OCO2`, the AC50 is 11.2 µM (active).
Still for that read-out and setting: the value for `Cc1c(C=O)c2ccccn2c1C(=O)c1ccncc1` was 1.78 µM (active); that for `N#Cc1cccc(-c2nccc(-n3ccnc3)n2)c1` was 7.94 µM (active).
As to `Cn1cc(-c2nc3cnc(N4CCNCC4)nc3n(C3CC3)c2=O)c2ccccc21`, the AC50 was 20 µM (active).
With `CCOC(=O)N1CCN(C(=O)C(C)SCc2ccccc2)CC1` (stereo not given), the “activity, negative = inhibition” value was -27.1%.
Still for that read-out and setting: to `Cc1cnc(CNc2ccnc(-c3ccccc3C(F)(F)F)n2)cn1` belongs -11.7%; to `C[N+](C)(CCCCCC[N+](C)(C)CCCN1C(=O)c2cccc3cccc(c23)C1=O)CCCN1C(=O)c2cccc3cccc(c23)C1=O`, -15.3%.
Turning to `CN(C)c1nc(-c2cccnc2)nc2ccccc12`, the “activity, negative = inhibition” value is -40.7%.
Take `Cc1ccnc(NC(=O)c2cccc(NC(=O)COc3ccccc3)c2)c1`: the AC50 was 15.8 µM (active).
As to `O=C(O)Cc1ccc(NC(=O)C2CCCCC2C(=O)O)cc1` (stereo not given), the “activity, negative = inhibition” value is -12.8%.
On the same count and under the same terms, the value for `CC(=O)N1CC2(CC2)CC1c1ccccc1` (stereo not given) was 9.83%.
With `O=c1c2cc(Br)ccc2[nH]c(=S)n1Cc1cccnc1`, the AC50 is 1.58 µM (active).
For `Fc1ccc(Cn2c(SCc3ccc(F)c(C(F)(F)F)c3)nnc2C(F)(F)F)cc1`, the AC50 was 2.82 µM (active).
Still for that read-out and setting: the value for `Cc1ccc(N(Cc2ccccc2)Cc2ccccc2)cc1` was 2 µM (active); that for `COc1ccc(OC)c2[nH]c(=O)c(CCNS(=O)(=O)c3ccc(C)cc3)cc12` was 15.8 µM (active).
As for `COc1ccc(CNc2nc3ccccc3n2Cc2ccccc2)cc1OC`, the AC50 was 7.94 µM (active).
Same read-out and setting: the value for `Cc1noc(C)c1-c1ccc2ncnc(N(C)Cc3ccco3)c2c1` was 5.01 µM (active).
